SMILES strings stand for the structures. This is part of a sample that, as a whole, favours compounds with a hit. Of some 83,000 tested, about 20% had one in any assay.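 Compound tested at a single concentration for 48 hours in 96-well plates; a percent growth value below 10 was scored as active.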 Unmarked numbers belong to inactive results. The source made the active and inactive calls.

Common to all, as to assay: NCI-60 one-dose screen, 48 h (100 = growth as untreated, 0 = no growth, -100 = all killed)
What all share (settings): 10 µM unless noted

Assay [1] has as its system NCI-H23 lung.
Assay [2] relates to NCI-H226 lung.
Assay [3] has as its system NCI-H322M lung.
Assay [4] concerns HOP-62 NSCLC.
In assay [5] the test system is NCI-H460 lung.
For assay [6], the system named is NCI-H522 lung.
Assay [7] deals with A549/ATCC NSCLC.
The subject of assay [8] is 786-0 renal.
Assay [9] relates to COLO 205 colon.
The test system of assay [10] is DU-145 prostate.
The test system of assay [11] is K-562 leukemia.
In assay [12] the test system is MALME-3M melanoma.
Assay [13] deals with MDA-MB-231 breast.
Assay [14] deals with RXF 393 renal.
Assay [15] deals with SF-268 CNS.
Assay [16] deals with SF-295 CNS.
Assay [17] has as its system SF-539 CNS.
The test system of assay [18] is UACC-257 melanoma.
Assay [19] relates to M14 melanoma.
The subject of assay [20] is HOP-92 NSCLC.

In the case of `CNC(=O)c1cc(Oc2cccc3nc(NC(=O)Nc4ccc(F)cc4F)ccc23)ccn1`, the growth was 42.7% in [1]; 49.7% in assay [2]; 33% in [3]; 0.65% (active) in assay [4]; 13.7% in [5]; 46% in [6]. Also, the growth in assay [7] is 8.57% (active); in assay [8], -48.7% (active); in assay [9], 37.9%; in [10], 30%; in [11], 42%; in [12], -21.2% (active). The growth in assay [13] is 60.1%; in assay [14] it was 1.54% (active); in assay [15], 48.1%; in [16], 55.6%; in assay [17] it was -18.9% (active); in assay [18], 56.3%. Also, in [19], the growth is 19.3%.
Regarding `C=CCn1c(SCC(=O)Nc2ccc(C(=O)/C=C/c3ccc(Cl)cc3)cc2)nnc1-c1ccc(Cl)c(Cl)c1`, the growth in assay [1] is 85%; in [2], 85.7%; in assay [3] it was 83.4%; in assay [4], 84.3%; in [5] it was 90.2%; in assay [6], 66.5%. In addition, the growth is 67.4% in assay [7]; 82.9% in [8]; 100% in assay [9]; 92.2% in assay [10]; 50.4% in assay [11]; 85.2% in assay [12]. Also, the growth in assay [13] was 85.2%; in assay [14], 75.1%; in assay [15], 80.4%; in assay [16], 93.9%; in assay [17], 87%; in [18], 93.9%. Besides, in assay [19], the growth was 80.1%.
`C/C(=C(\c1ccc(OCCCN(C)C)cc1)c1ccc(OC(=O)Cc2ccccc2)cc1)c1ccc(Cl)cc1`: the growth in [1] was 84.6%; in assay [2], 100%; in [3], 86.8%; in [4], 78.9%; in [5], 40.8%; in assay [6], 67.2%. Also, the growth in assay [7] was 63.3%; in [8], 68.3%; in [9], 50.6%; in assay [10], 80.7%; in assay [11] it was 0.63% (active); in [12], 87.6%. The growth in [13] is 68.4%; in [14], 69.7%; in assay [15], 77.4%; in assay [16] it was 79.1%; in assay [17], 82%; in [18], 91.5%. The growth in assay [19] is 7.02% (active).
On to `O=C(Nc1ncc(Cc2ccccc2Cl)s1)c1ccc2c(c1)OCCO2`, for which the growth in assay [1] is 40.8%; in assay [2], 30.1%; in assay [3], 48.9%; in assay [4], 28.3%; in assay [5], 5.42% (active); in [6], 1.6% (active). For the same compound, the growth in assay [7] is 20.8%; in assay [8], 41.2%; in assay [9], -3.85% (active); in [10], 9.81% (active); in assay [11], 8.27% (active); in assay [12] it was 56.6%. The growth in assay [13] was 23.5%; in [14] it was 9.52% (active); in assay [15], 41.2%; in assay [16], 11.7%; in assay [17], -8.75% (active); in [18] it was 53.1%. Further, the growth in assay [19] was 10.3%.
With `O=C1NCCN1/N=C/c1c(Cl)n(Cc2ccc(Cl)cc2)c2ccccc12`, the growth in assay [1] was 98.2%; in assay [2], 64.8%; in assay [3], 110%; in assay [4], 136%; in assay [5], 41.4%; in assay [6], 93.9%. Besides, the growth in assay [7] is 70%; in assay [8], 96.5%; in assay [9], 75.2%; in assay [10], 89.4%; in assay [11], 65.2%; in [12], 150%. The growth is 73.9% in [13]; 69.4% in assay [14]; 104% in assay [15]; 74.2% in assay [16]; 87.2% in assay [17]; 64.6% in assay [18]. Moreover, in assay [19], the growth is 114%.
`COc1cccc(/C=C2\CCc3ccccc3C2=O)c1`: the growth is 83.6% in assay [1]; 93.6% in assay [2]; 98% in assay [3]; 88.4% in assay [4]; 96.6% in assay [5]; 62.9% in assay [6]. Moreover, the growth in [7] was 85.1%; in assay [8] it was 81.4%; in assay [9], 112%; in [10], 97.8%; in assay [11], 35.1%; in assay [12], 80.7%. For the same compound, the growth was 89.9% in assay [13]; 90.2% in assay [14]; 90.3% in [15]; 88.9% in assay [16]; 91.5% in assay [17]; 80.8% in [18]. For the same compound, the growth in [19] is 90%.
Take `C#C[C@]1(O)CC[C@H]2[C@@H]3CC=C4c5sc(-c6ccccc6)nc5CC[C@]4(C)[C@H]3CC[C@@]21C`: the growth in assay [1] is 84.1%; in assay [2], 99.6%; in assay [3] it was 86.7%; in [4] it was 99.5%; in assay [5] it was 75.5%; in assay [6], 77.9%. For the same compound, the growth in [7] was 101%; in assay [8], 42.9%; in [9], 116%; in assay [10], 96.1%; in [11] it was 17.6%; in assay [12], 97.5%. In addition, the growth in [13] is 89%; in assay [14], 32.3%; in assay [15], 83.4%; in assay [16], 41.4%; in assay [17] it was 31.6%; in [18], 84.6%. Moreover, the growth in assay [19] is 78.9%.
Regarding `COC(=O)c1nc(-c2ccccc2)oc1S(=O)(=O)NCC(c1ccc(Cl)cc1)N1CCCCC1` (configuration not stated), the growth in assay [1] is 84.4%; in assay [2], 88.5%; in [3] it was 97.2%; in assay [4], 90.9%; in assay [5], 85.6%; in assay [20], 48.8%. The growth in [6] was 25.6%; in assay [7] it was 85.3%; in assay [8] it was 59.8%; in assay [10] it was 97.9%; in [11], 9.15% (active); in assay [12], 99.1%. For the same compound, the growth is 72.2% in assay [13]; 82.7% in assay [14]; 82.5% in [15]; 102% in [16]; 88.1% in assay [17]; 88% in assay [18]. In assay [19], the growth was 38%.
